# Assay results as given in PubChem BioAssay (NCI).
# The panel holds about 83,000 compounds, 20% with a hit somewhere; the sample as a whole holds those more often.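 In brief: 96-well plates, 48 h treatment, single concentration, percent growth endpoint.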 Calls of active or inactive are those of the source. Rule for the calls: active = growth percent below 10; inactive = the rest.
# Tested on: MDA-MB-468 breast
# Test: NCI-60 one-dose screen, 48 h (100 = growth as untreated, 0 = no growth, -100 = all killed)
# Settings: 10 µM unless noted
row,Structure (SMILES),growth
1,CN(C)c1ccc(N=C2C=CC(=O)C=C2)cc1,12.5% (inactive)
2,CCOC(=O)c1c(-c2ccc(O)cc2)c(C#N)c2c(C#N)c(N)nn2c1N,35.2% (inactive)
3,O=C(N/N=C/c1c[nH]c2ccccc12)c1cc(-c2ccccc2)on1,94.9% (inactive)
4,COc1ccc(/C=C/C(=O)c2ccc(Oc3ncnc4ccccc34)cc2)cc1OC,28.4% (inactive)
5,Nc1ccc([N+](=O)[O-])cc1N=C/C=C/c1ccccc1,46.4% (inactive)
6,O=[N+]([O-])CC(O)c1ccccc1 (stereo not given),98.7% (inactive)
7,Cc1ccc(NCCN(C)CC(C)O)c2c(=O)c3ccc(Cl)cc3sc12 (stereo not given),-2.72% (active)
8,CS(=O)(=O)c1ccc(-c2[nH]c3ccc(F)cc3c2/C=N/NC(N)=S)cc1,8.01% (active)
9,O=C(Nc1ccc(Nc2ncccn2)cc1)NC1C=c2ccccc2=CC1 (stereo not given),110% (inactive)
10,O=c1cc(-c2ccccc2)oc2c1ccc1ccccc12,80.1% (inactive)
11,CCOc1c(Br)cc(C2C(C(=O)OC)=CN(C)C=C2C(=O)OC)cc1OC,0.386% (active)
12,CC1=C(N2CCOCC2)C(N2CCOCC2)=C(C)C(=O)C1=O,97.1% (inactive)
13,CCCCCCCC/C=C/CCCCCCCC1=NC(C)(C)CN1CCO,-64.5% (active)
14,Cn1cc(-c2nnc(-c3cn(C)c4ncccc34)o2)c2ccccc21,-11.4% (active)
15,O=C1C=C(OCC=C(C(F)(F)F)C(F)(F)F)c2ccccc2C1=O,-51.2% (active)
16,COCC(=O)NC/C=C/c1ccc2ncnc(Nc3ccc(Oc4ccc(C)nc4)c(C)c3)c2c1,28.4% (inactive)
17,CC(=O)O[C@@H]1C(=O)N(c2cnccn2)[C@H]1c1ccccc1[N+](=O)[O-],-4.17% (active)
18,Cc1cccc(N2CCN(C(=S)c3ccc4c(c3)OCO4)CC2)c1,-37.6% (active)
19,COc1ccc2c(c1)c(CC(=O)[Se]CC#N)c(C)n2C(=O)c1ccc(Cl)cc1,-43.2% (active)
20,C=C1CCC2C3(C)COC(c4ccc(N(C)C)cc4)OC3CCC2(C)C1C/C=C1/C(=O)OCC1O (stereo not given),22.2% (inactive)

row,Structure (SMILES),growth
1,C=C1C(=O)O[C@H]2[C@H]1CC/C(COC(=O)NCc1cc(OC)cc(OC)c1)=C\CC[C@@]1(C)O[C@@H]21,10.2% (inactive)
2,C=CCNCCCN1C(=O)c2ccc3c4c(ccc(c24)C1=O)C(=O)N(CCCNCC=C)C3=O,-88.5% (active)
3,COc1ccc(-c2nn(Cc3ccccc3)c3c2-c2oncc2CC3)cc1OC,99.9% (inactive)
4,CC(O)c1nc2c(c(=O)n(C)c(=O)n2C)n1C (stereo not given),105% (inactive)
5,CN(C)c1ccc(/C=C/C(=O)c2ccc(NC(N)=O)cc2)cc1,81% (inactive)
6,COC[C@H](C)n1c(C2CCOCC2)nc2cnc3cc(-c4c(C)noc4C)c(OC)cc3c21,54.5% (inactive)
7,O=C(O)c1ccc(P(=O)(O)O)c([N+](=O)[O-])c1,98.4% (inactive)
8,CN1CCN(CCCCCC(=O)Nc2nc(-c3cccc(NS(=O)(=O)c4cccc5c(N(C)C)cccc45)c3)cs2)CC1,74% (inactive)
9,COc1ccc(C(O)(c2ccccc2)C(C(=O)O)c2ccccc2)cc1 (stereo not given),110% (inactive)
10,c1ccc(C(Nc2ccccn2)(c2ccccc2)c2ccccc2)cc1,52.7% (inactive)
11,Cn1cccc1/C=C1\C(=O)Nc2ccccc21,-1.95% (active)
12,C=CC(=O)N[C@@H](/C=C/C(=O)OCC)Cc1ccc(-c2cc(Cl)cc(Cl)c2)cc1,1.83% (active)
13,O=C(COc1cccc(/C=C2\Cc3ccc(Cl)cc3C2=O)c1)Nc1nccs1,21.9% (inactive)
14,CCCN(CCC)C(=O)[C@H](CC)[C@@H]1CC[C@@H](C)[C@@H]([C@H](C)[C@@H](O)[C@@H](C)C(=O)[C@H](CC)C2O[C@]3(C=C[C@@H](O)[C@]4(CC[C@@](C)([C@H]5CC[C@](O)(CC)[C@H](C)O5)O4)O3)[C@H](C)C[C@@H]2C)O1 (stereo not given in full),-24.6% (active)
15,CSc1nc(C)c([N+](=O)[O-])c(N)n1,106% (inactive)
16,O=C(O)CCC(=O)OC(C1CO1)C(OC(=O)CCC(=O)O)C1CO1 (stereo not given),99% (inactive)
17,c1ccc2nc(N3CCOCC3)c(N3CCCCC3)nc2c1,94% (inactive)
18,C/C(=N\NC(=O)c1ccccc1O)c1cccc(/C(C)=N/NC(=O)c2ccccc2O)n1,23.9% (inactive)
19,Cc1ccc(Cn2c(O)c(N=NC(=O)c3ccc(S(N)(=O)=O)cc3)c3ccccc32)cc1,100% (inactive)
20,CCN(CC)CCN1C(=O)c2c(c3c4cccnc4[nH]c3c3ccc4ccccc4c23)C1=O,63.3% (inactive)
